Data on 39 compounds can be found in PubChem BioAssay (EPA / NIEHS).

More than one record can exist for a structure, and the calls need not agree. Calls of active or inactive are those of the source. The calls were made as follows: active = hit-call score of the fitted dose curve at least 0.9, where 1 is the maximum; inactive = score below 0.9.

The experiment can be described thus: BSK_SAg_PBMCCytotoxicity: PBMC Cytotoxicity Assessment in the BioMAP Diversity Plus: SAg Assay (AID 2283093).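 Also: fitted both ways against DMSO so a hit may be loss or gain of signal.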 To be noted: primary human HUVEC with PBMC. The method, then:
BSK_SAg is a cell-based, multiplexed-readout assay that uses umbilical vein endothelium and peripheral blood mononuclear cells, a human vascular primary cell co-culture, with measurements taken at 24 hours after chemical dosing in a 96-well plate.BSK_SAg_PBMCCytotoxicity is an assay component measured in the BSK_SAg assay. It measures Alamar blue related to cell death using Alamar Blue Reduction technology.Data from the assay component BSK_SAg_PBMCCytotoxicity was analyzed into 1 assay endpoint. This assay endpoint, BSK_SAg_PBMCCytotoxicity, was analyzed with bidirectional fitting relative to DMSO as the negative control and baseline of activity. Using a type of viability reporter, gain or loss-of-signal activity can be used to understand changes in the viability. Furthermore, this assay endpoint can be referred to as a secondary readout, because this assay has produced multiple assay endpoints where this one serves a viability function. To generalize the intended target to other relatable targets, this assay endpoint is annotated to the cell cycle intended target family, where the subfamily is cytotoxicity.
The levels of cell surface (or secreted, indicated by the prefix "s") biomarker endpoints were measured by ELISA. Overt cytotoxicity to cells in confluent adherent cultures (all systems other than the BT system) was assessed by measuring total protein levels using sulforhodamine B (SRB) staining in parallel cultures at the time of biomarker measurements, indicated as SRB endpoints. For proliferation assays for adherent cell types, individual cell types are cultured at sub-confluence and relative cell numbers quantified by SRB staining at time points optimized for each system (48 h: 3C and CASM3C systems; 72 h: BT and HDF3CGF systems; 96 h: SAg system). SRB was performed by staining cells with 0.1% SRB after fixation with 10% TCA and reading wells at 560 nm.Viability and proliferation of PBMC (T cells) was quantified by Alamar Blue reduction for the SAg and BT systems. For PBMC viability (referred to as PBMC Cytotoxicity within the assay endpoint names), cells were plated (75,000/well in a 96-well plate) and then chemical samples added for 1 h before addition of activators, SEB and TSST-1 (20 ng/mL final concentration each). Cells were incubated for 90 h. Then, Alamar Blue (20 uL/well) (Invitrogen, Cat DAL1100) was added for 6 h, and the plates were read with a fluorescence microplate reader at 546/580 nm (excitation/emission). For PBMC proliferation, cells were plated and activated as above but incubated for only 16 h prior to addition of Alamar Blue. Plates were read after 6 h.
As for `CC(=O)OC(c1ccccc1)C(Cl)(Cl)Cl` (stereo not given), the outcome was inactive. Turning to `COP(=S)(OC)Oc1cc(Cl)c(Cl)cc1Cl`, the outcome was inactive. The AC50 is the midpoint of the concentration-response curve, whichever way the signal moves. Regarding `ClC1=C(Cl)[C@]2(Cl)[C@H]3[C@H]([C@H]4C=C[C@H]3C4)[C@@]1(Cl)C2(Cl)Cl`, the AC50 was 20 µM (active). Turning to `ClC1(Cl)C2(Cl)C3(Cl)C4(Cl)C(Cl)(Cl)C5(Cl)C3(Cl)C1(Cl)C5(Cl)C24Cl` (stereo not given), the outcome was inactive. Same read-out and setting: the value for `CCCCCCCCC(=O)NCc1ccc(O)c(OC)c1` was “inactive”; that for `COP(=S)(OC)Oc1ccc(S(=O)(=O)N(C)C)cc1` was “inactive”; that for `COC(=O)c1sccc1S(=O)(=O)NC(=O)Nc1nc(C)nc(OC)n1` was “inactive”. With `O=C(O)C(Cl)(Cl)Cl`, the outcome was inactive. As to `CCC(=O)C(CC(C)N(C)C)(c1ccccc1)c1ccccc1` (stereo not given), the outcome was inactive. In the case of `O=C(O)C(F)(F)C(F)(F)C(F)(F)C(F)(F)C(F)(F)C(F)(F)C(F)(F)C(F)(F)C(F)(F)C(F)(F)F`, the AC50 is 31.5 µM (active) and the outcome was inactive. In the case of `ClCC(Cl)CCl`, the result was inactive. For the compound `C=C(C)C(=O)[O][Sn]([CH2]CCC)([CH2]CCC)[CH2]CCC`, the concentration at half-maximal activity (AC50) was 0.236 µM (active). Regarding `CCN1CCC2(CC1)COc1cc3c(cc12)N(C(=O)c1ccc(-c2ccc(-c4nnc(C)o4)cc2C)cc1)CC3`, the AC50 is 12.6 µM (active). On the same count and under the same terms, the value for `CC(C)(C)c1cc(O)ccc1O` was 3.17 µM (active).

Regarding `C[C@]12CCC(=O)C[C@@H]1CC[C@@H]1[C@@H]2CC[C@]2(C)[C@@H](O)CC[C@@H]12`, the result was inactive.

Consider `NC(=O)O`, for which the result was inactive. As for `CCOP(=S)(OCC)SCCS(=O)(=O)CC`, the result was inactive.

As for `O=c1[nH]c(=O)[nH]c(=O)[nH]1`, the outcome was inactive. Still for that read-out and setting: the value for `CCCCC(CC)CO[N+](=O)[O-]` (stereo not given) was “inactive”; that for `COP(=S)(OC)Oc1ccc(Sc2ccc(OP(=S)(OC)OC)cc2)cc1` was “inactive”.

As for `O=C(OC1CCCCC1)c1ccccc1C(=O)OC1CCCCC1`, the AC50 is 20.9 µM (active). On to `Oc1ccc(-c2ccccc2)cc1`, for which the result was inactive. With `C=CC(=O)OCCCCCC(C)C`, the outcome was inactive. As for `Oc1cccc2cccnc12`, the AC50 is 3.57 µM (active).

As for `COC[C@H](C)N(C(=O)CCl)c1c(C)csc1C`, the outcome was inactive. Regarding `Nc1ncc([N+](=O)[O-])s1`, the result was inactive.

As for `CC(C)c1ccc(CO)cc1`, the result was inactive. Take `O=C(Nc1ccc2[nH]ccc2c1)c1cc2cc(F)ccc2n1Cc1cccc(F)c1`: the concentration at half-maximal activity (AC50) is 9.98 µM (active). `Cc1ccccc1N`: the result was inactive. With `C(=NC1CCCCC1)=NC1CCCCC1`, the AC50 is 16.5 µM (active). As to `CC(=O)[O][Hg][c]1ccccc1`, the concentration at half-maximal activity (AC50) is 0.318 µM (active). For the compound `CN(C)N=O`, the outcome was inactive. For the compound `CCC(C)(C)c1ccc(O)c(C(C)(C)CC)c1`, the AC50 was 9.42 µM (active). In the case of `COc1cc(-c2ccc(N)c(OC)c2)ccc1N`, the outcome was inactive. On the same count and under the same terms, the value for `O=C(O)C(F)(F)C(F)(F)C(F)(F)C(F)(F)C(F)(F)C(F)(F)F` was “inactive”; that for `CCNc1nc(NC(C)(C)C)nc(SC)n1` was “inactive”. Still for that read-out and setting: the value for `BrCCBr` was “inactive”; that for `CC(C)(OO)c1ccccc1` was “inactive”. In the case of `CCOC(=O)/C=C(C)/C=C/C[C@@H](C)CCCC(C)C`, the AC50 was 26.4 µM (active).
